The test system of one assay is Staphylococcus aureus. The assay can be described thus: Antibacterial activity against Staphylococcus aureus MRSA ATCC 43300 (CO-ADD:GP_020); MIC in CAMBH media using NBS plates, by Resazurin F(560/590). It is filed as functional. The settings on record: Concentration 20 uM, ASSAY_TEST Inhibition of Bacterial Growth, detection method Resazurin, Fluorescence (ex560/em590), MEDIA CAMHB, plate type 384well, CORNING #3640, time 18 hr. On the technique in general: Resazurin is reduced to fluorescent resorufin, in cell work by metabolically active cells.

A further assay concerns Acinetobacter baumannii. Kind of assay: Antibacterial activity against Acinetobacter baumannii ATCC 19606 (CO-ADD:GN_034); MIC in CAMBH media using NBS plates, by Resazurin F(560/590). The settings on record: Concentration 20 uM, ASSAY_TEST Inhibition of Bacterial Growth, detection method Resazurin, Fluorescence (ex560/em590), MEDIA CAMHB, plate type 384well, CORNING #3640, time 18 hr. It is filed as functional.

For another assay, the system named is Escherichia coli. Kind of assay: Antibacterial activity against Escherichia coli ATCC 25922 (CO-ADD:GN_001); MIC in CAMBH media using NBS plates, by Resazurin F(560/590). It is filed as functional. The settings on record: Concentration 20 uM, ASSAY_TEST Inhibition of Bacterial Growth, detection method Resazurin, Fluorescence (ex560/em590), MEDIA CAMHB, plate type 384well, CORNING #3640, time 18 hr.

For the next assay, the system named is Klebsiella pneumoniae. The settings on record: Concentration 20 uM; ASSAY_TEST Inhibition of Bacterial Growth; detection method Absorption (OD600); MEDIA CAMHB; plate type 384well; NBS; CORNING #3640; time 18 hr.
The next assay deals with Candida albicans. The settings on record: 20 µM.
For another assay, the system named is Cryptococcus neoformans. The settings on record: Concentration 20 uM; ASSAY_TEST Inhibition of Fungal Growth; detection method Resazurin; Absorption (OD600-OD570); plate type 384well; NBS; CORNING #3640.

For part of these data: Results with a measured potency or affinity are listed apart.

Take `CCc1cc2c(cc1-c1csc(CC(=N)NO)n1)C(C)(C)CCC2(C)C`: the Inhibition (as a rule, the change of the read-out against control, counted positive when it falls) was 9.42% in the assay with Staphylococcus aureus; 7.35% with Acinetobacter baumannii; -22.59% in the assay with Escherichia coli; 1.69% in the assay on Klebsiella pneumoniae; 7.1% with Candida albicans; 24.54% in the assay on Cryptococcus neoformans.
For the compound `C1CC2NCCC3NCCC(N1)N32` (centres undefined), the Inhibition was 9.55% in the assay on Staphylococcus aureus; -9.44% in the assay on Acinetobacter baumannii; 11.78% in the assay with Escherichia coli; 14.06% in the assay on Klebsiella pneumoniae; -0.83% with Candida albicans; -3.22% in the assay with Cryptococcus neoformans.
With `CN1CCc2cc3c(cc2C1)OCO3`, the Inhibition in the assay with Staphylococcus aureus is -5.07%; with Acinetobacter baumannii, -14.77%; in the assay on Escherichia coli, 11.12%; with Klebsiella pneumoniae, 3.04%; with Candida albicans, 1.35%; in the assay on Cryptococcus neoformans, -8.47%.
For `COc1ccc2c(c1O)[C@]13CCN(C)[C@H](C2)[C@@H]1CCC(=O)C3`, the Inhibition with Staphylococcus aureus was -1.15%; in the assay with Acinetobacter baumannii it was -13.17%; with Escherichia coli it was 7.37%; in the assay with Klebsiella pneumoniae, 14.9%; in the assay with Candida albicans, 0.05%; in the assay with Cryptococcus neoformans, -12.71%.
For the compound `c1cncc(C2Nc3cccc4cccc(c34)N2)c1`, the Inhibition with Staphylococcus aureus was -23.65%; in the assay on Acinetobacter baumannii, -11.45%; with Escherichia coli, -11.57%; in the assay with Klebsiella pneumoniae it was 4.78%; in the assay on Candida albicans, 10.3%; in the assay with Cryptococcus neoformans, 30.98%.
On to `O=C1CC(c2ccc(O)cc2)Oc2cc(O)cc(O)c21` (centres undefined), for which the Inhibition in the assay on Staphylococcus aureus was 9.17%; in the assay on Acinetobacter baumannii, 6.14%; with Escherichia coli, -5.6%; in the assay with Klebsiella pneumoniae, 10.18%; in the assay with Candida albicans it was 4.1%; in the assay with Cryptococcus neoformans, -1.84%.
Take `O=C1CCCN1CC#CCN1CCCC1` [OXOTREMORINE]: the Inhibition in the assay on Staphylococcus aureus is -8.85%; in the assay with Acinetobacter baumannii, 7.42%; in the assay on Escherichia coli, 9.1%; in the assay with Klebsiella pneumoniae it was 1.39%; in the assay with Candida albicans it was 0.18%; in the assay with Cryptococcus neoformans, -12.14%.
On to `N#CC12CNCC1CN=N2` (centres undefined), for which the Inhibition in the assay on Staphylococcus aureus was 10.47%; in the assay with Acinetobacter baumannii, 1.05%; in the assay on Escherichia coli, -13.15%; in the assay on Klebsiella pneumoniae, 8.95%; in the assay with Candida albicans it was 1.04%; in the assay with Cryptococcus neoformans, 19.07%.
With `CN1C2c3ccccc3C3C4c5ccccc5C(C31)C(C2[N+](=O)[O-])N4C` (centres undefined), the Inhibition is 16.96% in the assay on Staphylococcus aureus; 4.34% in the assay on Acinetobacter baumannii; 9.05% in the assay on Escherichia coli; 7.01% in the assay on Klebsiella pneumoniae; 2.24% in the assay with Candida albicans; -16.47% in the assay with Cryptococcus neoformans.
For the compound `CN1CCN(c2nc(N)cc(O)n2)CC1`, the Inhibition was -8.8% with Staphylococcus aureus; 13.73% in the assay on Acinetobacter baumannii; 3.5% in the assay on Escherichia coli; 7.87% with Klebsiella pneumoniae; 7.43% in the assay on Candida albicans; -4.09% in the assay with Cryptococcus neoformans.
Regarding `CN1CCC2(O)OCCCC2C1` (centres undefined), the Inhibition is 3.54% in the assay on Staphylococcus aureus; -13.99% in the assay with Acinetobacter baumannii; 3.03% in the assay with Escherichia coli; 26.78% in the assay with Klebsiella pneumoniae; 1.09% in the assay with Candida albicans; 3.57% with Cryptococcus neoformans.
Regarding `COc1ccc(C2=CC(c3ccc(OC)c(OC)c3)c3c(c4ccccc4oc3=O)O2)cc1OC` (centres undefined), the Inhibition was 20.66% in the assay on Staphylococcus aureus; -10.24% in the assay with Acinetobacter baumannii; 10.7% in the assay on Escherichia coli; 7.71% with Klebsiella pneumoniae; 5.25% with Candida albicans; -11.5% in the assay on Cryptococcus neoformans.
In the case of `CN1C(=O)NC(=O)C(/N=N/c2ccc(Cl)cc2)C1=O` (centres undefined), the Inhibition with Staphylococcus aureus was 11.94%; in the assay with Acinetobacter baumannii, 12.18%; with Escherichia coli, 3.45%; with Klebsiella pneumoniae, 13.9%; with Candida albicans it was 1.14%; in the assay with Cryptococcus neoformans it was -3.1%.
In the case of `COc1c(OP2(=S)OCC(C)(C)CO2)cnn(C2CCCCC2)c1=O`, the Inhibition was 22.66% in the assay on Staphylococcus aureus; -7.99% with Acinetobacter baumannii; 17.33% in the assay on Escherichia coli; 10.42% in the assay on Klebsiella pneumoniae; -1.61% in the assay with Candida albicans; -6% in the assay with Cryptococcus neoformans.
With `CC(=O)Nc1ccc([As](=O)(O)c2ccc([N+](=O)[O-])cc2)cc1`, the Inhibition is 12.11% with Staphylococcus aureus; 8.34% with Acinetobacter baumannii; -3.43% in the assay with Escherichia coli; 10.87% with Klebsiella pneumoniae; -1.88% in the assay with Candida albicans; 0.38% in the assay on Cryptococcus neoformans.
As to `C[C@]12CC[C@@H]3c4ccc(OC(=O)N(CCCl)CCCl)cc4CC[C@H]3[C@@H]1CC[C@@H]2O` [ESTRAMUSTINE], the Inhibition in the assay on Staphylococcus aureus is 12.2%; with Acinetobacter baumannii, -4.55%; in the assay with Escherichia coli, -3.6%; in the assay on Klebsiella pneumoniae, 12.05%; in the assay with Candida albicans it was 11%; with Cryptococcus neoformans, -2.85%.
Regarding `CN(C)P(=O)(N(C)C)N1CC1`, the Inhibition in the assay with Staphylococcus aureus is 13.5%; in the assay on Acinetobacter baumannii it was -2.37%; in the assay with Escherichia coli, 15.32%; in the assay with Klebsiella pneumoniae it was 12.98%; in the assay with Candida albicans, -1.16%; in the assay on Cryptococcus neoformans, -11.15%.
As to `O=[As](O)(O)c1ccc(/N=N/c2ccc(O)cc2)cc1`, the Inhibition in the assay with Staphylococcus aureus was -11.42%; in the assay on Acinetobacter baumannii, -13.35%; with Escherichia coli it was 0.89%; in the assay with Klebsiella pneumoniae, 15.09%; with Candida albicans, 7.76%; with Cryptococcus neoformans it was -3.57%.
With `NC(=O)c1ccc(C(=O)Nc2ccc([As](=O)(O)O)cc2)cc1`, the Inhibition in the assay on Staphylococcus aureus is 11.66%; in the assay with Acinetobacter baumannii it was 7.33%; in the assay on Escherichia coli, 15.44%; with Klebsiella pneumoniae, 11.59%; with Candida albicans it was -0.15%; with Cryptococcus neoformans, -8.21%.
As for `N=C(N)N/N=C/c1c(Cl)cccc1Cl` [GUANABENZ], the Inhibition with Staphylococcus aureus is 5.03%; with Acinetobacter baumannii, -12.8%; in the assay with Escherichia coli, 13.45%; with Klebsiella pneumoniae, 13.62%; in the assay on Candida albicans, -0.73%; with Cryptococcus neoformans, -12.66%.
In the case of `CCC(CO)NC(=O)C1C=C2c3cccc4[nH]cc(c34)CC2N(C)C1` (centres undefined), the Inhibition was 1.02% in the assay with Staphylococcus aureus; 14.09% with Acinetobacter baumannii; -11.63% in the assay on Escherichia coli; 10.28% in the assay on Klebsiella pneumoniae; -0.04% in the assay with Candida albicans; 5.57% in the assay on Cryptococcus neoformans.
Turning to `C(=C\c1ccncc1)/c1ccncc1`, the Inhibition in the assay with Staphylococcus aureus was -0.23%; in the assay on Acinetobacter baumannii it was -2.33%; in the assay on Escherichia coli, 7.13%; with Klebsiella pneumoniae, 5.66%; in the assay on Candida albicans, -2.45%; in the assay on Cryptococcus neoformans it was -3.12%.
Turning to `C[C@H]1CC[C@@]2(C)[C@@H](CC[C@@H]3[C@@H]2CC[C@]2(C)[C@@H](O)CC[C@@H]32)C1`, the Inhibition is 19.61% with Staphylococcus aureus; 5.34% with Acinetobacter baumannii; 2.81% in the assay on Escherichia coli; 23.84% in the assay on Klebsiella pneumoniae; 9.51% in the assay with Candida albicans; -1.26% in the assay with Cryptococcus neoformans.
Turning to `CC12CCC3C(CC=C4CC(O)CCC43C)C1C/C(=C\N1CCCC1)C2=O` (centres undefined), the Inhibition in the assay with Staphylococcus aureus is 1.08%; in the assay on Acinetobacter baumannii, 21.07%; in the assay on Escherichia coli it was 1.6%; with Klebsiella pneumoniae it was 23.67%; with Candida albicans, -3.81%; with Cryptococcus neoformans, -14.08%.

The record behind these values is ChEMBL document CHEMBL4296182, “CO-ADD screening of NIH NCI Diversity Set V”.
